# Source: PubChem BioAssay (NCI)
# Compounds without any hit were thinned out: in the full panel of roughly 83,000, 20% have a hit.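 How to read the values: 0–100, growth inhibition (40 = 60% inhibited); 0, no net growth; -100 to 0, cell death (-40 = 40% of starting cells died; -100 = all dead).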 A number with no mark means an inactive call. Active and inactive are the calls of the source. Rule for the calls: active = growth percent below 10; inactive = the rest.
# Columns and labels:
# Assay in all cases: NCI-60 one-dose screen, 48 h (100 = growth as untreated, 0 = no growth, -100 = all killed)
# Conditions in all cases: 10 µM unless noted
# T-47D breast = system: T-47D breast
# BT-549 breast = system: BT-549 breast
# MDA-MB-435 melanoma = system: MDA-MB-435 melanoma
# SW-620 colon = system: SW-620 colon
# MCF7 breast = system: MCF7 breast
# HCT-116 colon = system: HCT-116 colon
# HCC-2998 colon = system: HCC-2998 colon
# KM12 colon = system: KM12 colon
SMILES,growth (T-47D breast),growth (BT-549 breast),growth (MDA-MB-435 melanoma),growth (SW-620 colon),growth (MCF7 breast),growth (HCT-116 colon),growth (HCC-2998 colon),growth (KM12 colon)
CCc1ccc(Oc2cn[nH]c2-c2ccc(OCCc3ccc(F)cc3)cc2O)cc1,34.5%,107%,91.6%,94.1%,85.3%,71.9%,98.5%,84.8%
Cn1cc(-c2nonc2-c2c[nH]c3ccc(Br)cc23)c2cc(Br)ccc21,24.4%,76.8%,40.3%,55.9%,26.1%,22.7%,39.8%,22.8%
Nc1ncnc2c1N=C(c1ccc3c(c1)OCO3)CC(c1cccc(Nc3ccnc4cc(Cl)ccc34)c1)N2 (stereo not drawn),43.3%,74.5%,51.6%,25.4%,8.54% (active),6.7% (active),72%,30.5%
CN1C(=O)N(C)C2Nn3c(s/c(=C\c4ccc(C(F)(F)F)cc4)c3=O)=NC21 (stereo not drawn),107%,113%,91.4%,101%,92%,107%,113%,99.7%
COc1ccc(N2CCC(=O)NC2=S)cc1,102%,101%,109%,96.8%,95.2%,105%,95.9%,106%
COc1ccc(OC)c(C(=O)/C=C/c2cc3c(c(OC)c2OC)OCO3)c1,70.6%,65.6%,63.2%,68.8%,31.4%,43.6%,86.3%,55%
O=C(COc1ccc(-c2nc3ccccc3[nH]2)cc1)N=Nc1c(O)[nH]c2ccc(Cl)cc12,65.4%,110%,93.9%,40.6%,22.3%,47.2%,65.2%,15.3%
Cc1ccc(-c2csc(NC(=O)CN3CCN(c4cc5c(cc4F)c(=O)c(C(=O)O)cn5C4CC4)CC3)n2)cc1,6.74% (active),16.2%,14.4%,27.4%,6.16% (active),14.2%,31.2%,8.87% (active)
O=C(Nc1nn(-c2ccc(Cl)cc2Cl)nc1-c1ccccc1)c1ccccc1,103%,119%,95.3%,105%,105%,84.3%,108%,80.8%
O=C1N[C@@H]2NC(=[N+]3CCOCC3)N[C@@H]2N1,101%,110%,105%,98.8%,95.9%,104%,108%,107%
CCCCC(=O)c1ccco1,79.4%,102%,98.8%,97%,90.9%,91.6%,94.3%,106%
OCCOCCN(Cc1ccccn1)Cc1cc(I)cc(I)c1O,93.9%,81.6%,102%,95.5%,76%,73.4%,111%,91.3%
CC1(C)CC[C@]2(c3nnc(-c4ccncc4)o3)CC[C@H]3C(=CC[C@H]4[C@@]3(C)CC[C@H]3C(C)(C)C(=O)CC[C@]43C)[C@@H]2C1,67.4%,88.1%,78.2%,59%,53.5%,29%,75.3%,70%
Cc1ccc(/C=N/Nc2nc(Nc3ccccc3)nc(-n3nc(C)cc3C)n2)cc1,7.35% (active),-5.91% (active),41.8%,48.8%,16.4%,27.6%,43.1%,25.6%
O=C(Nc1nc2ccc(F)cc2s1)c1cccnc1Nc1ccc(Cl)cc1,-0.413% (active),31.8%,29.2%,49.8%,17.7%,14.2%,31.1%,31.3%
CS(=O)(=O)Nc1cc(-c2ccc3ncnc(Nc4c(Cl)ccc5c4OCO5)c3c2)cnc1Cl,-30.6% (active),-26% (active),-24.9% (active),2.07% (active),0.196% (active),-22.6% (active),-36% (active),-39.7% (active)

SMILES,growth (T-47D breast),growth (BT-549 breast),growth (MDA-MB-435 melanoma),growth (SW-620 colon),growth (MCF7 breast),growth (HCT-116 colon),growth (HCC-2998 colon),growth (KM12 colon)
O=C(Cn1c(=O)sc2ccccc21)NNS(=O)(=O)c1ccccc1[N+](=O)[O-],105%,116%,98.5%,103%,96.5%,107%,107%,99.9%
COc1ccc(NC(=O)c2sc3nc(C)c(C(=O)/C=C/c4cccc(OC)c4)cc3c2N)cc1,49.5%,56.3%,13.6%,0.0421% (active),14.3%,22.8%,23.8%,25.7%
C#Cc1ccc(NC(=O)c2ccc(/C=C/C(=O)c3nccn3C)cc2)cc1,0.0135% (active),-78.5% (active),-44.7% (active),-73.3% (active),-45.4% (active),-62.6% (active),-89.2% (active),-64.1% (active)
COc1cccc(/C=C/C(=O)c2cc3c(N)c(C(=O)Nc4ccccc4)sc3nc2C)c1,33%,30.3%,-6.91% (active),0.132% (active),7.88% (active),14.9%,-37% (active),17.6%
N#Cc1cccc(-c2c(-c3ccc4ccccc4c3)oc3ccccc3c2=O)c1,45.1%,34.1%,-26.8% (active),14.6%,20.3%,12.4%,68.8%,25.9%
CCCCCCCCCCCCCCCC(N)c1ccccc1 (stereo not drawn),33.5%,92.9%,6.53% (active),-49.3% (active),-67.3% (active),-100% (active),-98.2% (active),-75.4% (active)
COc1ccc2cc(-c3ccc(NC(C)=O)c(=O)o3)ccc2c1,87.3%,101%,107%,96.6%,89.9%,90.3%,102%,97%
COc1cc(-c2nc(SCCC(C)C)nc(Nc3ccccc3Cl)c2C#N)cc(OC)c1OC,81.5%,88.4%,96.6%,102%,85.7%,89.3%,109%,96.3%
CCn1cc(C(=O)N/N=C/c2cccs2)c(=O)c2cc(F)c(N3CCNC(C)C3)c(F)c21 (stereo not drawn),77.8%,61.6%,92.2%,-16.8% (active),-77.4% (active),94.5%,28.6%,83.5%
COc1ccc(-c2nc(SCC(C)C)nc(N/N=C\c3ccc(F)cc3)c2C#N)cc1,80.7%,89.9%,92.5%,67.9%,81.2%,60%,104%,97.4%
O=C1c2cc(Cl)ccc2S(=O)(=O)c2c(NCCCNCCO)nc3ccccc3c21,-60% (active),21.7%,2.67% (active),-74.6% (active),-16.2% (active),-78% (active),78.5%,20.1%
COC(=O)/C(CCC=C(C)C)=C1\[C@@H](OC(C)=O)C[C@@]2(C)[C@H]1C[C@@H](O)[C@H]1[C@@]3(C)CC[C@H](NCCN)[C@@H](C)[C@@H]3CC[C@@]12C,83.2%,84.8%,93.6%,85.4%,72.3%,36.8%,91.3%,88.9%
CCN1CCN(Cc2cn(CC(=O)Nc3ccc4c(ccn4Cc4ccccc4)c3)nn2)CC1,91.1%,96.1%,97.7%,99.3%,99.5%,99.2%,110%,101%
O=S(=O)(NCCCNc1nccc(-c2c(-c3ccc(F)c(O)c3)nc3occn23)n1)c1ccccc1,101%,114%,37.4%,100%,77.3%,52.6%,98.7%,84.6%
N#CC1=C(c2ccc(Cl)cc2)Nc2c(c(-c3ccc(Cl)cc3)nn2-c2ccccc2)C12C(=O)Nc1ccc(Cl)cc12 (stereo not drawn),42.3%,31.7%,55.1%,54.8%,33.2%,26.1%,69.1%,27.7%
